# Experimental data: PubChem BioAssay (NCI)
# Compounds without any hit were thinned out: in the full panel of roughly 83,000, 20% have a hit.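 Negative percent growth values reflect cell death: -40 means 40% of the cells present at the start died, and -100 means all died.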 Activity calls are given as the source filed them. Rule for the calls: active = growth percent below 10; inactive = the rest.
# System: MDA-MB-468 breast
# Assay: NCI-60 one-dose screen, 48 h (100 = growth as untreated, 0 = no growth, -100 = all killed)
# Settings: 10 µM unless noted
row,Structure (SMILES),growth
1,O=C1[C@@H]2Cc3c([nH]c4ccccc34)[C@H](c3c(Cl)cccc3Cl)N2C(=O)CN1C1CCN(Cc2ccccc2)CC1,-33.4% (active)
2,COc1ccccc1NC(=O)COc1ccc(/C=C2/Oc3cc4occc4c(OC)c3C2=O)cc1OC,102% (inactive)
3,N#CC(C#N)=Cc1c(-c2ccccc2)[nH]c2ccccc12,32% (inactive)
4,O=C1Nc2ccccc2/C1=N/N=C/c1ccc(OC2OC(CO)C(O)C(O)C2O)cc1 (stereo not given),112% (inactive)
5,Cc1cc(C)c(-c2c(N)cc(Br)cc2Br)c(N)c1,-17.1% (active)
6,COc1cc(/C=C/C(=O)c2ccc(C(F)(F)F)cc2)ccc1Oc1nc(NCCO)nc(N2CCOCC2)n1,85.6% (inactive)
7,COc1cccc(-c2nn(-c3ccccc3)cc2-c2ccnc(NCCNC(=O)Nc3cccc(C(F)(F)F)c3)c2)c1,15.5% (inactive)
8,c1cc(NCCCCN2CCOCC2)c2ccc3c(ccc4c(NCCN5CCOCC5)ccnc43)c2n1,75.8% (inactive)
9,Clc1ncnc2scc(C3COc4ccccc4O3)c12 (stereo not given),-3.8% (active)
10,CN(C)c1nc(N)c(N=O)c(N)n1,114% (inactive)
11,CCOC(=O)N/N=C/c1ccc(OC)c(OC)c1,97.6% (inactive)
12,O=C(/C=C/C12c3ccccc3C(c3ccccc31)C1C(=O)NC(=O)C12)c1ccco1 (stereo not given),21.8% (inactive)
13,CCCCCCCCCCCCCCCC(=O)OC[C@@]1(O)C[C@@]23CC[C@@H]4C(C)(C)[C@H](O)CC[C@@]4(C)[C@@H]2CC[C@H]1C3,112% (inactive)
14,Nc1n[nH]c2cccc(C#Cc3cccc(NC(=O)c4cc(N5CCOCC5)cc(C(F)(F)F)c4)c3)c12,85.6% (inactive)
15,COc1ccc([C@H]2[C@H](C(=O)Nc3cccnc3)c3ccccc3C(=O)N2c2ccccc2)cc1,97.7% (inactive)
16,N#Cc1cccc(C2C3=C(COC3=O)N(CCO)c3cc4c(cc32)CCC4)c1 (stereo not given),3.97% (active)
17,N/C(=N\O)c1ccncc1,121% (inactive)
18,CN(Cc1cnc2nc(N)nc(N)c2n1)c1c(Cl)cc(C(=O)NC(CCC(=O)O)C(=O)O)cc1Cl (stereo not given),15.3% (inactive)
19,COc1cc2cc(Oc3ccc(NC(=O)Nc4ccc(Cl)c(C(F)(F)F)c4)cc3)c(C)nc2cc1OCCN1CCOCC1,-13.5% (active)
20,O=C1Nc2ccccc2/C1=C\c1nc(C2CCN(S(=O)(=O)c3ccc(F)cc3)CC2)n2ccccc12,70.6% (inactive)
21,CC(=O)[C@@H]1CC[C@]2(CO)CC[C@]3(C)[C@H](CC[C@@H]4[C@@]5(C)CCCNC(C)(C)[C@@H]5CC[C@]43C)[C@@H]12,106% (inactive)
22,CCN(Cc1ccccc1)C1CCN(Cc2cc(Br)ccc2O)CC1,25.5% (inactive)
23,C[C@]12CC[C@H]3[C@@H](CC[C@H]4C[C@@H](O)CC[C@@]43C)[C@@H]1CC(=O)C2,113% (inactive)
24,CO[C@H](C(=O)[C@@H](O)[C@@H](C)O)[C@@H]1Cc2cc3cc(O[C@H]4C[C@@H](O[C@H]5C[C@@H](O)[C@H](O)C(C)O5)[C@H](O)C(C)O4)c(C)c(O)c3c(O)c2C(=O)[C@H]1O[C@H]1C[C@@H](O[C@H]2C[C@@H](O[C@H]3C[C@](C)(O)C(=O)C(C)O3)[C@@H](O)C(C)O2)[C@H](O)C(C)O1 (stereo not given in full),-46.7% (active)
25,COc1ccc(/C=C\c2cc(OC)c(OC)c(OC)c2)cc1OCC(=O)Nc1ccc2nc(C)sc2c1,7.78% (active)
